TDP1 cell CPT: qHTS for Inhibitors of human tyrosyl-DNA phosphodiesterase 1 (TDP1): qHTS in cells in presence of CPT. hit rate 12% among 420,000. AID 686979, 2013. Potency, µM (series often up to 46.2 µM), for inactives: at the top dose activity change, negative = growth inhibition, hits mostly inhibitors. chicken DT40 Tdp1-/-;hTDP1 cells + 20 nM CPT, ATP luminescence, 48 h; note: potency is the fitted concentration of half-maximal effect; % is set by controls: 0 for no effect and ±100 for the full control effect; nearly all actives have a fitted effect of over 55% in size
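Chicken DT40 Tdp1-/- cells stably complemented with human TDP1 were seeded at 400 cells/well in medium containing 20 nM camptothecin, exposed to pin-transferred compounds, and grown at 37 °C for at least 48 hr. Viability was read as ATP luminescence.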
DT40 TDP1 no CPT: qHTS for Inhibitors of human tyrosyl-DNA phosphodiesterase 1 (TDP1): qHTS in cells in absence of CPT; Potency, µM (titrated, usually from 46.2 µM), for inactives: top-dose activity change, negative = growth inhibition, usual class: inhibitors; AID 686978, 2013; hit rate 15% among 420,000; DT40 Tdp1-/- hTDP1 cells, no CPT, ATP luminescence, 48 h; note: potency is the fitted concentration of half-maximal effect; % is set by controls: 0 for no effect and ±100 for the full control effect; nearly all actives have a fitted effect of over 55% in size
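DT40 Tdp1-/-;hTDP1 cells, no CPT (DMSO vehicle only), 400 cells/well; compounds pin-transferred; ≥48 hr, 37 °C; CellTiter-Glo 30 min RT dark, luminescence read.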
TDP1 inh: qHTS Assay for Inhibitors of Tyrosyl-DNA Phosphodiesterase (TDP1); hit rate 0.28% among 350,000; recombinant TDP1, AlphaScreen DNA substrate cleavage; Tyrosyl-DNA phosphodiesterase 1 (Homo sapiens), Q9NUW8; Potency, µM (titrated, usually from 130 µM), without a hit: top-dose activity change, negative = inhibition, hits mostly inhibitors; AID 485290, 2010; note: potency is the fitted concentration of half-maximal effect; % is set by controls: 0 for no effect and ±100 for the full control effect; nearly all actives have a fitted effect of over 40% in size
Target sequence (Q9NUW8 whole entry, looked up): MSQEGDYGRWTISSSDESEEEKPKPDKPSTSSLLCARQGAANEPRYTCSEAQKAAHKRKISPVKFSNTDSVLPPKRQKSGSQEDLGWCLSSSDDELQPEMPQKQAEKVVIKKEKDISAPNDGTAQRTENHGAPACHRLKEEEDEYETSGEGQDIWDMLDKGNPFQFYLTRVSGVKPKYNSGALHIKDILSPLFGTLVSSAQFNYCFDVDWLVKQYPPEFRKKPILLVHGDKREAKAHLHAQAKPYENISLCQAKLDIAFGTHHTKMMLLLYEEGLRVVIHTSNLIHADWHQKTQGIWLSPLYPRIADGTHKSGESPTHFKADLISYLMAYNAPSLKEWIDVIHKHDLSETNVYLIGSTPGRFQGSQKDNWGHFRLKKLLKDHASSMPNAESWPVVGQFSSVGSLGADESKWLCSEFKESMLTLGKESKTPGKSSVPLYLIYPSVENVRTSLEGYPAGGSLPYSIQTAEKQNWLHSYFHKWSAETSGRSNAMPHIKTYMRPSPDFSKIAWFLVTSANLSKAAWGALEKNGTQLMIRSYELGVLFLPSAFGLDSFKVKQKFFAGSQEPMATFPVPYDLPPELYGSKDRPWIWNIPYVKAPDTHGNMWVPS
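Recombinant E. coli-expressed Tdp1 (1 nM) preincubated with compound 15 min at RT, then 5'-biotin/3'-phosphotyrosine-FITC DNA substrate (15 nM) added for 5 min. AlphaScreen beads (10 ug/ml) added, 10 min RT; tyrosine-FITC cleavage read as signal loss.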
uPA generation: qHTS for Inhibitors of Cell Surface uPA Generation; cell surface uPA generation assay, qHTS; Potency, µM (series often up to 38.3 µM), for inactives: top-dose activity change, negative = inhibition, hits mostly inhibitors; hit rate 0.31% among 330,000; AID 540303, 2011; active = well fitted inhibition curve with a large enough effect; inconclusive = small, poorly fitted or top-dose-only effect; inactive = no such curve, though single readings can be large or run the other way; tested in mouse RAW 264.7 cells; note: potency is the fitted concentration of half-maximal effect; % is set by controls: 0 for no effect and ±100 for the full control effect; nearly all actives have a fitted effect of over 55% in size
miR-21 reporter: qHTS Assay for Modulators of miRNAs and/orActivators of miR-21; HeLa miR-21 FLuc reporter, luciferase, 48 h; Potency, µM (titrated, usually from 38.3 µM), without a hit: top-dose activity change, positive = activation, most hits filed as activators; 340,000 tested, under 10 active; AID 2288, 2010;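 note: % of control where 0% means no effect; miR-21 action dims this reporter so a rising signal means less miR-21 action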
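HeLa cells endogenously expressing miR-21, stably carrying CMV-driven firefly luciferase with a downstream miR-21 binding site, 2000 cells/well. Titrations up to approximately 40 uM, 48 hours; luciferase luminescence read.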
Starred values were filed as active, the others as inactive; u = inconclusive; x = not tested or not shown; [ ] = dose if it differs, or a comment. Most compounds without a hit are left out; they make up all but 16% or so of the library. Unless noted, calls come from the whole dose curve; as a rule, active = well fitted curve in the direction sought with a large enough effect; inconclusive = small, poorly fitted or top-dose-only effect, or another doubt; inactive = no such curve, though single readings can be large; an effect the other way counts as inactive or inconclusive.

SMILES | TDP1 cell CPT | DT40 TDP1 no CPT | TDP1 inh | uPA generation | miR-21 reporter
Cc1ccc(-c2ccc(C(=O)Nc3cccc(F)c3)o2)c2ccccc12 | u | 21µM* | 4% | -16% | -7%
Cc1cccc(N(Cc2cc3ccccc3[nH]c2=O)C(=O)c2cccc(Cl)c2)c1 | 23µM* | 16µM* | 6% | x | 22%
CCC(C)NC(=O)Cn1cc(S(=O)(=O)N2CCCC2)c(S(=O)(=O)N2CCCC2)c1 (configuration not stated) | -9% | 29% | 4% | -4% | -4%
C=CC[C@@H](CC(=O)NCCO)C(=O)N[C@@H](COC(=O)[C@@H](CC=C)Cc1ccc(F)cc1)Cc1ccccc1 | 18µM* | u | 2% | 5% | x
CCOC(=O)C1(Cc2ccccc2C)CCCN(C(=O)c2sccc2C)C1 (configuration not stated) | 18µM* | u | 0% | 10% | 2%
CC(C)C(=O)N1CCN(c2cc(N3CCN(C)CC3)c(F)cc2[N+](=O)[O-])CC1 | 1% | -1% | -4% | -1% | -7%
Cc1ccc(S(=O)(=O)N2CCC(C(=O)NNC(=O)c3ccccc3O)CC2)cc1 | u | 15µM* | x | -6% | x
Cc1c(C(=O)NCC2Cc3cccc(-c4cncnc4)c3O2)c(-c2ccccc2)nn1-c1ccccc1 (configuration not stated) | -8%[9.04 µM] | -16% | x | x | x
C=CCN1c2ccccc2Sc2cnccc21 | u | 18µM* | x | x | x
COc1ccc(-c2noc(CCC(=O)NCc3ccc(OC)cc3OC)n2)cc1 | u | 16µM* | -2% | x | 0%
O=C(NC1CCCCC1)c1cc2nc3c(c(C(F)(F)F)n2n1)CCCC3 | u | 21µM* | 2% | -1% | -47%
COC(=O)C(CC(C)C)N(Cc1cc(OC)cc(OC)c1)S(=O)(=O)c1ccccc1Br (configuration not stated) | u | u | -4%[56.1 µM] | -13% | x
CC(=O)c1ccc(NC(=O)N[C@@H](CC(C)C)C(=O)O)cc1 | 0% | u | 3% | 1% | -2%
COC(=O)[C@@]1(Cc2ccc(F)cc2)[C@@H]2C(=CC(=O)[C@H]2CC(=O)C(=O)N(C)C)CN1C(=O)c1ccccc1 | x | x | 2% | x | x
CCOC(=O)c1sc(NC(=O)c2cc3ccccc3o2)nc1C | 0% | -11% | 2% | -4% | -47%
CCN1CCN(c2ccc(S(=O)(=O)N3CCCCC3)cc2NC(=O)/C=C/c2cccc(OC)c2OC)CC1 | u | 16µM* | 6%[56.1 µM] | -8% | -2%
CC1(C)OC2CC(=O)OCC23C1CC(=O)C1(C)C3CC[C@@]2(C)[C@H](c3ccoc3)OC(=O)C3OC312 (some centres not stated) | x | x | 7% | x | x
Cc1ccc(S(=O)(=O)N2CCN(Cc3cc4c(cc3Br)OCCO4)CC2)cc1 | u | u | 0%[56.1 µM] | 8% | x
Cc1cc(C)cc(N(CC(=O)Nc2ccccc2C(=O)N2CCOCC2)S(C)(=O)=O)c1 | -7% | -18% | 3% | 10% | -6%
O=C(N/N=C/c1ccc(O)cc1)c1cc(-c2ccc3c(c2)OCO3)n[nH]1 | -26% | -27% | 5% | -1% | -1%
O=c1c2cc(F)ccc2sn1-c1ccccc1Cl | 2.6µM* | 2.3µM* | x | x | x
Cc1ccc(Cn2cc(CCC(=O)NC3CCCCC3)c3ccccc32)cc1 | u | 15µM* | 5% | x | -1%
CCOC(=O)c1sc(NNC(=O)c2ccc(F)cc2)nc1C | u | u | x | -5% | -2%
CCOC(=O)c1[nH]c2ccccc2c1NC(=O)c1ccc(S(=O)(=O)N2CCOCC2)cc1 | u | u | -1% | 16% | -2%
Cc1ccc(NC(=O)c2cc(C)no2)cc1 | -4% | 11% | x | -9% | -38%
SMILES | TDP1 cell CPT | DT40 TDP1 no CPT | TDP1 inh | uPA generation | miR-21 reporter
c1ccc2[nH]c(CSc3nc4ccccc4s3)nc2c1 | u | 15µM* | 9% | -5% | -23%
Cc1ccc(OCCOc2cccc3ccc(C)nc23)c([N+](=O)[O-])c1 | u | 16µM* | 3% | 5% | -21%
Cc1ccc(NS(=O)(=O)c2ccc3c(c2)CCCN3C(=O)C2CCC2)c(C)c1 | u | u | 5% | x | 8%
c1ccc2[nH]c(CSc3nnc(-c4ccncc4)o3)nc2c1 | u | u | 7% | -1% | -6%
O=C(O)C/C(=C\c1cccc(NC(=O)c2ccccc2Cl)c1)c1nc2ccccc2s1 | u | u | x | -6% | -25%
COc1ccc(CC(=O)OCC(=O)NC2CCCCC2)cc1OC | 3% | 1% | 0% | -5% | x
COc1ccc(-c2noc(N3CCC(C(=O)NCc4ccc(F)cc4)CC3)n2)cc1 | -28% | u | x | -3% | -1%
O=C(c1ccc(-c2cccc(C(F)(F)F)c2)o1)N1CCN(c2ccccc2)CC1 | -2% | -5% | -16% | 5% | x
Cn1c(/C=C/c2ccc([N+](=O)[O-])o2)nc2ccccc2c1=O | 0.26µM* | 0.26µM* | -2% | -6% | u
Cc1ccc(C(NC(=O)C2CCCCC2)c2c(O)ccc3ccccc23)cc1 (configuration not stated) | 16µM* | 21µM* | 8% | -10% | 23%
CCOC(=O)CSc1nc2ccc(NC(=O)COc3ccccc3C)cc2s1 | -14% | -23% | 5% | x | -15%
O=C(N/N=C/c1ccc(Br)o1)c1ccc2c(c1)OCCO2 | -28% | -25% | 3% | -9% | -34%
CCOC(=O)c1c(NC(=O)C(=O)N/N=C/c2ccc(OCC)cc2)sc2c1CCCCC2 | u | u | 2% | 6% | -5%
CCOC(=O)c1sc(NC(=O)CN2C(=O)NC3(CC(C)CC(C)(C)C3)C2=O)c(C(=O)OCC)c1C (configuration not stated) | 9.2µM* | 10µM* | -2% | -1% | -15%
O=c1oc2ccccc2n1CSc1nc2ccccc2s1 | -27% | 13µM* | -2% | -2% | -56%
O=C(Nc1cc(Cl)cc(Cl)c1)C(c1ccccc1)N1CCCCC1 (configuration not stated) | 21µM* | u | -1% | 22% | -4%
O=C(COc1ccccc1)NCCc1csc(-c2ccc(Cl)cc2)n1 | u | u | 3% | x | -6%
CCN(CC)S(=O)(=O)c1ccc(N/N=C(\C)c2ccc3c(c2)OCO3)c([N+](=O)[O-])c1 | u | 15µM* | 5% | -11% | -3%
CCCCCC[n+]1c(-c2ccc(Cl)cc2Cl)csc1Nc1ccccc1 | u | 23µM* | 0% | -1% | 4%
COc1ccc2c(c1)-c1ccccc1S(=O)(=O)N2C | u | u | 6% | -4% | -5%
COc1cccc(Nc2nc(C(N)c3ccccc3)cs2)n1 (configuration not stated) | 9.2µM* | 12µM* | x | x | x

Screening results (PubChem BioAssay)
